Screening results as filed in PubChem BioAssay.
Pf apPOL inh = Pf-apPOL inhibitors, biochemical, fluorescence; Plasmodium falciparum apicoplast DNA polymerase (apPOL); Recombinant Pf-apPOL, molecular beacon fluorescence, 1.5 h; inhibition, % at 10 µM; 210,000 compounds, 0.25% hits; AID 1794808, 2022
mHTT CaM bind = mutant huntingtin-calmodulin interaction inhibitors – biochemical, AlphaScreen, primary screen; AID 1671202, 2021; AlphaScreen His-mHTT/GST-CaM binding, luminescence; inhibition, % at 15 µM; P42858; 190,000 compounds, 3.6% hits
Of the large screens only hits and unclear results are named; the others gave an inactive call; ! = not confirmed by another sample. An excerpt weighted towards active compounds, which were near 3.5% of everything screened. Cut-off read from the data, not from the text of the source: active = inhibition above about 50%; inactive = the rest.

COc1ccc(/C=C/C(=O)Nc2c3c(nn2-c2ccccc2C)CS(=O)(=O)C3)cc1OC	none
COc1ccc(-c2cc(OC)c3c(C)oc(C)c3c(=O)c2)cc1	mHTT CaM bind 54.0
C[C@H](c1ccccc1)N1C[C@@H](COCc2ccccc2)Oc2cc(N3CC[C@@H](O)C3)ccc2S1(=O)=O	none
CCCc1c(C)nc2c(C(=O)NCc3ccccc3Cl)c[nH]n2c1=O	none
COc1ccc(C2C3CCCC=C3C(C#N)=C(N)C2(C#N)C#N)cc1 (configuration not stated)	none
COc1ccc(C2CC(=O)NC(Nc3nc(C)c4ccc(C)cc4n3)=N2)cc1 (configuration not stated)	mHTT CaM bind 68
COC(=O)c1ccc(C(=O)NCC2CCN(C(=O)Oc3ccccc3)CC2)cc1	none
Cc1oc2cc3oc(=O)c4c(c3cc2c1C)CCC4	Pf apPOL inh 58
COc1ccc(CN2COc3ccc4c(c3C2)OC(=Cc2ccco2)C4=O)cc1	mHTT CaM bind 51
CC(C)C(=O)NC(c1ccc(Cl)cc1)c1ccc2cccnc2c1O (configuration not stated)	mHTT CaM bind 94.6
Cc1ccccc1OCc1nc(C#N)c(NCCCn2ccnc2)o1	none
CCN(CC)Cc1c(C(=O)NN)nnn1-c1nonc1N	none (no result: Pf apPOL inh)
Cc1ccc(-c2nc3ncccc3o2)cc1NC(=O)c1ccccc1[N+](=O)[O-]	none
Cc1nc(C(=O)NCc2ccncc2)c(C)n1C1CCN(S(C)(=O)=O)CC1	none
CC(=O)Nc1ccc(-c2nc3ccc(NC(C)=O)cc3[nH]2)cc1	Pf apPOL inh 81
CC(C)Cn1cnc2c1c(=O)n(Cc1ccccc1)c(=O)n2-c1ccc(F)cc1	none
Cc1cc(-c2ccccc2)n[nH]1	Pf apPOL inh 83
COc1ccc(-c2ccc(C)cc2)cc1[C@H]1[C@H]2C=CC[C@@H](C)[C@@H]2C(=O)N1Cc1ccccc1	none
Cn1c(/C=C/c2ccc([N+](=O)[O-])o2)nc2ccccc2c1=O	none
COc1ccc(OC)c(CNC(=O)c2cc3n(n2)CCCN(Cc2cccc(C)c2)C3=O)c1	none
Cc1csc(NC(=O)c2ccc(N3CCCC3)nn2)n1	mHTT CaM bind 72.3
N#CC1=C(S)NC(O)(c2ccccc2)C([n+]2ccccc2)C1c1ccccc1F (configuration not stated)	mHTT CaM bind 56
CCN(CC)c1ccc(NS(=O)(=O)c2c(C)n[nH]c2C)c(C)c1	none
Cc1ccc(S(=O)(=O)Nc2ccc(Cl)cc2)cc1[N+](=O)[O-]	none
Cc1cccc(COC[C@H](Cc2ccccc2)N2CCN(C(=O)c3ccc(C(F)(F)F)cc3)CCC2=O)c1	mHTT CaM bind 99
O=C1OC(/C=C/c2ccccc2)=NC/1=C\c1ccccc1C(F)(F)F	none
Cc1cccc(NC(=O)Cn2cccc2-c2nnc(C3CC3)o2)c1	none
Cc1nc2c(C(=O)NC(C)C)cnn2c(C)c1Cc1cccc(Cl)c1	mHTT CaM bind 70
COc1cc(OC)c2ccc(=O)oc2c1C(CCN1CCOCC1)c1ccc(N(C)C)cc1 (configuration not stated)	none
Cc1ccc(NC(=O)C2CCN(c3cc(=O)n(C)c(=O)n3C)CC2)cc1	none
O=C(Nc1cccc(Br)c1)c1ccc2nc(N3C(=O)CCC3=O)sc2c1	mHTT CaM bind 55
Cc1ccc(NC(=O)N2CCN(c3ccccc3)C(=O)C2C)cc1 (configuration not stated)	none
O=c1/c(=C/c2ccco2)sc2nnc(-c3ccccc3Cl)n12	none
CC(=O)C1=C(C)NC(SCC(=O)c2ccc(F)cc2)=C(C#N)C1c1cccc([N+](=O)[O-])c1 (configuration not stated)	none
Cc1ccc(NC(=O)C2CCCN(S(=O)(=O)c3cccs3)C2)cn1 (configuration not stated)	none
Cc1ccc(C2CC(c3cccs3)=NN2C(=O)CN(C)C(=O)C(C)C)cc1 (configuration not stated)	none
CCN1C(=O)CCC2(C(=O)N3CCCCC3)CCCC=C12 (configuration not stated)	none
CC1=NN(C(=O)c2ccccc2Br)C(O)(c2ccccc2)C1 (configuration not stated)	none
Cc1cccc(S(=O)(=O)N2CCCC(C)(C(=O)NCc3ccc(F)cc3)C2)c1 (configuration not stated)	none
Nc1ccc(C23CC4CC(C2)CC(c2ccc(N)cc2)(C4)C3)cc1	mHTT CaM bind 83.7
CCN(CCCNC(=O)Cc1cn(C)c2ccccc12)c1ccccc1	mHTT CaM bind 53
Cc1ccc(-c2ccc([C@H]3[C@@H]4C=CCC[C@@]4(C)C(=O)N3Cc3ccccc3)c(F)c2)cc1	none
CCN(CC)CCNC(=O)CN1C(=O)/C(=C/c2ccc(C(F)(F)F)cc2)Sc2ccccc21	mHTT CaM bind 100.0
CC(C)CC1C(=O)N(Cc2cn(Cc3ccco3)nn2)CCS(=O)(=O)N1Cc1ccc(-c2cccc(N(C)C)c2)cc1 (configuration not stated)	mHTT CaM bind 68
O=C(Nc1cc(Cl)ccc1O)C1CCCCC1	none
COc1ccc(C(C#N)N2N=C(c3ccccc3)CC2c2ccccc2)cc1OC (configuration not stated)	mHTT CaM bind 79.0
COc1cccc(CC(=O)N2CCC3(CC2)NC(=O)N(Cc2ccc(C)cc2)C3=O)c1	none
CN1CCN(C(=O)C2CCCN(S(=O)(=O)c3ccc([N+](=O)[O-])cc3)C2)CC1 (configuration not stated)	none
C[C@H](c1ccccc1)N1C[C@@H](COCc2ccccc2)Oc2cc(N3CCC[C@@H]3CO)ccc2S1(=O)=O	mHTT CaM bind 68
CCS(=O)(=O)N1CCN(c2ccc([N+](=O)[O-])c(NC3CC3)c2)CC1	none
Cc1ccc(-c2csc(=Nc3ccccc3)n2CCO)cc1	mHTT CaM bind 52
Cc1ccccc1Nc1nccc(C2CCCN(C(=O)Cc3cccs3)C2)n1 (configuration not stated)	none
CCC(=O)NC1CCN(c2ccccc2C(=O)N(C)C(C)C)CC1	none
O=c1ccc2c(Cl)cc(Cl)c(O)c2[nH]1	none
Cn1nc(-c2nc(-c3cccc(F)c3)no2)c2c1CCN(C(=O)NC(C)(C)C)C2	none
CC(NC(=O)c1cnn2c3c(cnc12)CCCCCC3)c1ccc2c(c1)OCCO2 (configuration not stated)	none
C[C@@H]1CC=C[C@H]2[C@H]1C(=O)N(Cc1ccccc1)[C@H]2c1ccc(-c2ccoc2)cc1F	mHTT CaM bind 60.0
Cc1ccc2[nH]c3c(c2c1)CN(C)CC3	none
CCCC1C(c2ccccc2)C(C#N)(C#N)C2(C#N)CC1(O)NC2=O (configuration not stated)	none
Cc1ccc(C(=O)N2CCC(CCNS(=O)(=O)c3ccccc3Cl)CC2)cc1	none
CCCCN(CC)S(=O)(=O)c1ccc(C(=O)Nc2nnc(C3CC3)o2)cc1	none
COc1ccc(C(=O)N2CCc3cn(C)c4cccc(c34)C2)c(C)c1	none
CCn1c2ccccc2c2cc(C(C)=O)ccc21	none
Cc1ccc(NC(=O)N2CCN(c3ccc(Cl)cc3)C(=O)C2C)cc1 (configuration not stated)	none
COc1ccc(Nc2n[nH]nc2C(=O)Nc2cccc(SC)c2)cc1	mHTT CaM bind 50
CC(=O)c1cc(C#N)c(SCC(=O)c2ccc(Cl)cc2)nc1C	none
CCC(=O)Nc1nc2ccccc2n1Cc1ccc(Cl)cc1	mHTT CaM bind 72
COc1cc(CN2CCN(c3cc(C)ccc3C)CC2)cc(OC)c1OC	none
COCc1cc(C)nc2sc(-c3ccc([N+](=O)[O-])o3)c(NC(=O)c3ccccc3)c12	none
O=C(c1cccc(Cl)c1)N1CCN(c2nc(CN3CCCCC3)cs2)CC1	none
O=c1ccnc(SCc2ccccc2)[nH]1	none
Cn1cc2c3c(cccc31)CN(C(=O)c1ccc(Cl)s1)CC2	none
COc1ccc(NC(=O)CSc2nccn2C)cc1	none
